Experimental data from ChEMBL document CHEMBL3988442, “University of Dundee, Small-Polar-MMV Screening Library” (2021).
Hit rate of the full screen: of about 48,000 compounds, about 13,000 (27%) showed an effect of 50% or more. Some of the results follow.

What follows are compounds tested on Wolbachia pipientis (assay: Anti-Wolbachia Cell-Based Screen). Settings: 5 µM.
Format: functional
Set-up: scale not given: in the data most compounds retested in dose-response had high values

Compared with `CCS(=O)(=O)CC(=O)NC1(c2ccc(Cl)c(Cl)c2)CC1`, `CS(=O)(=O)c1ccc(NC(=O)CSc2ccc3c(c2)CCC3)cn1` is higher in “Percent Effect” value: -4.937% for the first, 7.446% for the second.

Compared with `NC(=O)CC1CCN(S(=O)(=O)c2cnn(-c3ccccc3)c2)CC1`, `O=S(=O)(c1ccccc1)N1C[C@@H]2COC[C@]2(COCC2CC2)C1` is lower in “Percent Effect” value: 23.91% for the first, 4.427% for the second.

First: OC[C@H]1CCN(Cc2ccc3ccccc3n2)C[C@@H]1O
Second: F[C@@H]1CN(CC2CC2)C[C@@H]1OCc1nc2ccccc2[nH]1
The “Percent Effect” value of the first is lower: -11.71% for the first, -1.846% for the second.

First: COc1c(C2CCCN2c2ncnc3c2CCC3)c(C)nn1C (stereo unspecified)
Second: CCc1[nH]ncc1C(=O)N1CCN(c2nc(C)cc(OC)n2)CC1
The “Percent Effect” value of the first is lower: -10.62% for the first, -4.996% for the second.

First: CCS(=O)(=O)N1CCC(n2nc(-c3cc(C)oc3C)ccc2=O)CC1
Second: CCCS(=O)(=O)N1CCC(n2nc(-c3cc(C)oc3C)ccc2=O)CC1
The “Percent Effect” value of the first is higher: 128.2% for the first, 123.5% for the second.

First: Cc1cc(-c2n[nH]c3c2CN(S(=O)(=O)c2ccsc2)CC3)c(C)o1
Second: Cc1cc(-c2ccc(=O)n(C3CCN(S(C)(=O)=O)CC3)n2)c(C)o1
The “Percent Effect” value of the first is lower: 6.081% for the first, 123.5% for the second.

Going from `CN(C)S(=O)(=O)N1CCC(Oc2ccc(C#N)cc2)CC1` to `CN(C)S(=O)(=O)N1CCC(C(O)c2ccc(Cl)cc2)CC1` (stereo unspecified), the “Percent Effect” value rises from -11.9% to -7.887%.

First: Cc1cc(-c2ccc(=O)n(C3CCN(S(=O)(=O)N(C)C)CC3)n2)c(C)o1
Second: Cc1cc2cc(CNC3CCN(S(C)(=O)=O)CC3)oc2cc1C
The “Percent Effect” value of the first is higher: 95.62% for the first, -4.149% for the second.

First: CCCS(=O)(=O)N1CCC(c2ccc(OC)cc2)CC1
Second: CCCS(=O)(=O)N1CCC(NC(=O)c2cc(C)c(CC)s2)CC1
The “Percent Effect” value of the first is lower: -3.773% for the first, 4.17% for the second.

Going from `CCS(=O)(=O)N1CCC(c2nnc(C3CC3)o2)CC1` to `O=S(=O)(C1CC1)N1CCC2(CC1)COC(COc1cccnc1)C2` (stereo unspecified), the “Percent Effect” value rises from -10.63% to -3.155%.

Going from `Cc1ccc(C(C)NC(=O)N2CCN(S(C)(=O)=O)CC2)o1` (stereo unspecified) to `COc1ccc(C(=O)N2CCN(CCO)CC2)c(F)c1`, the “Percent Effect” value rises from 16.96% to 102.7%.

Going from `COc1cc(F)ccc1-c1cc(CO)ccn1` to `COc1ccc(F)cc1Cn1nc(C(N)=O)ccc1=O`, the “Percent Effect” value rises from -29.15% to 1.725%.

First: CC(=O)N[C@@H]1Cc2ccccc2[C@H]1Nc1ccncn1
Second: Cn1nc(-c2ccccc2NC(=O)c2cncc(Br)c2)ccc1=O
The “Percent Effect” value of the first is higher: 4.323% for the first, -4.851% for the second.

Compared with `CCC1CCCCN1S(=O)(=O)c1c(N)noc1C` (stereo unspecified), `Cc1cc(C(=O)N[C@H]2CC[C@@]3(CCC(=O)N3C)CC2)no1` is lower in “Percent Effect” value: 0.4068% for the first, -27.57% for the second.

Going from `Cc1nc2cc(F)cc(C(=O)N3CCN(CCO)CC3)c2nc1C` to `O=C(c1ccc(-c2cccs2)cc1F)N1CCN(CCO)CC1`, the “Percent Effect” value falls from -10.5% to -12.79%.

Going from `Cc1cc(C(=O)NC2CCc3c(ccc(=O)n3CCN(C)C)C2)no1` (stereo unspecified) to `Cc1cc(C(=O)NC2CCc3c(ccc(=O)n3CC(C)C)C2)no1` (stereo unspecified), the “Percent Effect” value rises from 93.45% to 105.4%.

Compared with `Cc1cc(C(=O)NC2CCc3c(ccc(=O)n3CC3CC3)C2)no1` (stereo unspecified), `O=C(NC1CCc2c(ccc(=O)n2CC2CC2)C1)c1cscn1` (stereo unspecified) is lower in “Percent Effect” value: 117.2% for the first, -44.11% for the second.

Compared with `CC(C)Cn1c2c(ccc1=O)CC(N)CC2` (stereo unspecified), `CC(C)Cn1c2c(ccc1=O)CC(NC(=O)c1ccsc1)CC2` (stereo unspecified) is higher in “Percent Effect” value: -23.17% for the first, -16.59% for the second.

Going from `N#Cc1cccc(C(=O)NC2CCc3c(ccc(=O)n3CC3CC3)C2)c1` (stereo unspecified) to `O=C(CC1CC1)NC1CCc2c(ccc(=O)n2CC2CC2)C1` (stereo unspecified), the “Percent Effect” value falls from 110.8% to -16.88%.

First: CC(=O)NCC(=O)NC1CCc2c(ccc(=O)n2CC2CC2)C1 (stereo unspecified)
Second: O=C(NC1CCN(c2ccc(-c3ccccc3F)nn2)C1)C1CCC1 (stereo unspecified)
The “Percent Effect” value of the first is lower: -21.87% for the first, -17.95% for the second.

First: CCc1cc(NC2CCS(=O)(=O)CC2)nc(N2CCCCC2)n1
Second: O=C1CCC[C@]2(CN(S(=O)(=O)N3CCCCC3)C[C@H]2c2cccnc2)N1
The “Percent Effect” value of the first is lower: -3.09% for the first, 175% for the second.

Going from `Cn1c(CO)cnc1SC1CCCN(c2ccccc2F)C1=O` (stereo unspecified) to `CC(=O)Cn1nc(-c2ccccc2F)ccc1=O`, the “Percent Effect” value rises from -6.766% to 119.2%.

Compared with `CC(Nc1ccn(CCS(C)(=O)=O)n1)c1ccc(C#N)cc1` (stereo unspecified), `CCN(CC)C(CNS(=O)(=O)c1ccc(C(=O)NC)cc1)c1ccco1` (stereo unspecified) is higher in “Percent Effect” value: -8.389% for the first, 0.6188% for the second.

Compared with `CC(C)(C)C(=O)Cn1nc(-c2ccccc2F)ccc1=O`, `NC(=O)Cn1nc(-c2ccccc2F)ccc1=O` is higher in “Percent Effect” value: -0.9957% for the first, 144.8% for the second.

Going from `COc1ccc(C(=O)Nc2ccccc2-c2ccc(=O)n(C)n2)nn1` to `COC(=O)Cn1nc(-c2ccccc2F)ccc1=O`, the “Percent Effect” value rises from -4.369% to 121.8%.

First: O=C(O)Cn1nc(-c2ccccc2F)ccc1=O
Second: O=C(N1CC(c2cccnc2)C1)C1(c2ccc(F)cc2)CCOCC1
The “Percent Effect” value of the first is higher: 139.2% for the first, 1.587% for the second.

Compared with `CC(C)Oc1cccc(C(=O)C2CCCN(C(=O)c3ncn[nH]3)C2)c1` (stereo unspecified), `CC1(C)CN(S(=O)(=O)N2CCCC2)CC1c1ccccc1` (stereo unspecified) is lower in “Percent Effect” value: -4.294% for the first, -16.61% for the second.

Going from `CC(c1nc(C2CC2)no1)N(C)Cc1cccc(F)c1` (stereo unspecified) to `Cc1cccc(CN2C[C@@H]3COC[C@]3(COc3ccc(C#N)cn3)C2)n1`, the “Percent Effect” value falls from 12.3% to -1.985%.

First: CC(C)N1CCC2(CC1)CC(c1cccnc1)C(=O)N2 (stereo unspecified)
Second: O=C1CCC[C@]2(CN(S(=O)(=O)N3CCOCC3)C[C@H]2c2cccnc2)N1
The “Percent Effect” value of the first is lower: -11.82% for the first, 174.7% for the second.

Compared with `O=C1CCC[C@]2(CN(S(=O)(=O)C3CCCCC3)C[C@H]2c2cccnc2)N1`, `N[C@H]1CN(S(=O)(=O)N2CCCCCC2)C[C@@H]1c1ccccc1` is lower in “Percent Effect” value: 155.7% for the first, 3.796% for the second.

Going from `CC1(C)CN(S(=O)(=O)N2CCOCC2)CC1c1ccccc1` (stereo unspecified) to `c1ccc(COC[C@]23COC[C@H]2CN(c2ncccn2)C3)nc1`, the “Percent Effect” value rises from -33.51% to 107.1%.

First: O=C(OCCNc1ncccn1)c1ccc(Cl)s1
Second: N#Cc1ccc(OC[C@]23COC[C@H]2CN(c2ncccn2)C3)nc1
The “Percent Effect” value of the first is lower: -0.7929% for the first, 98.67% for the second.

Going from `c1ccc(COC[C@@H]2CC[C@H]3[C@H](CCN3c3ncccn3)O2)nc1` to `Cn1cc(CN2C[C@@H]3COC[C@]3(COc3ccc(C#N)cn3)C2)cn1`, the “Percent Effect” value rises from -9.448% to -1.317%.
